From PubChem BioAssay (NCI)
About 83,000 compounds went through this panel and 20% of them were active in at least one assay; those are over-represented in the sample as a whole.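 Percent growth is the endpoint: 0 to 100 indicates growth inhibition (40 means 60% inhibition), 0 means no net growth, and negative values indicate cell death.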 Calls of active or inactive are those of the source. Rule for the calls: active = growth percent below 10; inactive = the rest.

How the values were obtained:
Assay in all cases: NCI-60 one-dose screen, 48 h (100 = growth as untreated, 0 = no growth, -100 = all killed)
Conditions in all cases: 10 µM unless noted
T-47D breast = tested on: T-47D breast
BT-549 breast = tested on: BT-549 breast
MDA-MB-435 melanoma = tested on: MDA-MB-435 melanoma
SW-620 colon = tested on: SW-620 colon
MCF7 breast = tested on: MCF7 breast
HCT-116 colon = tested on: HCT-116 colon
HCC-2998 colon = tested on: HCC-2998 colon
KM12 colon = tested on: KM12 colon

Measured: growth

COc1cc2nc(Cl)nc(Nc3cccc(C(=O)/C=C/c4ccc(F)cc4)c3)c2cc1OC
inactive: T-47D breast 67.6% | BT-549 breast 61.4% | MDA-MB-435 melanoma 39.4% | MCF7 breast 23.8% | HCC-2998 colon 49.9% | KM12 colon 28.4%
active: SW-620 colon 2.24% | HCT-116 colon -41.2%

COc1ccc2c(c1)c(-c1nc(-c3c[nH]c4ncccc34)cs1)cn2CCCN1CCCCC1
inactive: T-47D breast 66.1% | BT-549 breast 67.5% | HCT-116 colon 25.9% | HCC-2998 colon 88.5% | KM12 colon 47.3%
active: MDA-MB-435 melanoma -84.6% | SW-620 colon -43.3% | MCF7 breast 10%

COC(=O)[C@]12CC[C@@H](C)[C@H](C)[C@@H]1C1=CC[C@@H]3[C@@]4(C)C[C@@H](OC(C)=O)[C@H](O)[C@@](C)(COC(C)=O)[C@@H]4[C@H](O)C[C@@]3(C)[C@]1(C)CC2
active: T-47D breast -66.3% | BT-549 breast -85.8% | MDA-MB-435 melanoma -81.7% | SW-620 colon -80.9% | MCF7 breast -78.7% | HCT-116 colon -69.5% | HCC-2998 colon -89.7% | KM12 colon -75.4%

Fc1ccc(Nc2nc(Nc3ccc(-c4nc5ccccc5[nH]4)cc3)nc(N3CCCC3)n2)cc1
active: SW-620 colon 0.692% | HCT-116 colon -53.6%
inactive: T-47D breast 44.6% | BT-549 breast 85.1% | MDA-MB-435 melanoma 98.1% | MCF7 breast 32.7% | HCC-2998 colon 55.7% | KM12 colon 83.8%

Cc1cc2nc3c4cc([N+](=O)[O-])cc([N+](=O)[O-])c4n(CCN(C)C)c3nc2cc1C
inactive: T-47D breast 73.6% | BT-549 breast 90.7% | MDA-MB-435 melanoma 92.1% | SW-620 colon 45.6% | MCF7 breast 63.2% | HCT-116 colon 45.3% | HCC-2998 colon 88.2% | KM12 colon 77.1%

Cc1ccc(-c2nc3ccc(Cl)cc3c(=O)n2N2C(=O)CSC2c2ccccc2Cl)cc1 (stereo not given)
inactive: T-47D breast 75.8% | BT-549 breast 100% | MDA-MB-435 melanoma 66.9% | SW-620 colon 77.8% | MCF7 breast 94.1% | HCT-116 colon 53.1% | HCC-2998 colon 93.4% | KM12 colon 82.3%

O=C(O)/C(=C/c1ccc(O)cc1)c1ccccc1
inactive: T-47D breast 94.6% | BT-549 breast 95.5% | MDA-MB-435 melanoma 109% | SW-620 colon 105% | MCF7 breast 98% | HCT-116 colon 92.7% | HCC-2998 colon 95.8% | KM12 colon 107%

Nc1c(C(=O)Nc2cccc3ccccc23)sc2nc3c(cc12)CCCC3
active: MDA-MB-435 melanoma -63.1%
inactive: T-47D breast 55.7% | BT-549 breast 64.6% | SW-620 colon 31% | MCF7 breast 20.6% | HCT-116 colon 20.7% | HCC-2998 colon 26.7% | KM12 colon 26.7%

COc1ccc(-c2cc(=O)oc3ccc(Cl)cc23)cc1F
active: MDA-MB-435 melanoma -21.1% | HCT-116 colon 5.47%
inactive: T-47D breast 50.5% | BT-549 breast 18.9% | SW-620 colon 23.5% | MCF7 breast 17.4% | HCC-2998 colon 19.6% | KM12 colon 11.2%

COc1cccc2c1C(=O)c1c(O)c3c(c(O)c1C2=O)C[C@@](O)(C(=O)CO)C[C@@H]3OC1C[C@H](N)[C@H](O)[C@H](C)O1 (stereo not given in full)
active: T-47D breast -0.159% | BT-549 breast -56.5% | MDA-MB-435 melanoma -82.6% | SW-620 colon 1.37% | MCF7 breast 4.42% | HCT-116 colon 3.07% | HCC-2998 colon -45.9% | KM12 colon -14.2%

Clc1ccc2c(NCCNc3nc(-c4ccccc4)cc(-c4ccccc4)n3)ccnc2c1
inactive: BT-549 breast 75.1%
active: T-47D breast -59.7% | MDA-MB-435 melanoma -82.6% | SW-620 colon -53.7% | MCF7 breast -68.7% | HCT-116 colon -69.9% | HCC-2998 colon -28.7% | KM12 colon 5.29%

COc1ccc(/C=C2\N=C(c3ccccc3)N(c3cc(OC)c(OC)cc3C(=O)N3N=C(C)CC3=O)C2=O)cc1
inactive: T-47D breast 71.2% | BT-549 breast 90.1% | MDA-MB-435 melanoma 93.4% | SW-620 colon 108% | MCF7 breast 89.7% | HCT-116 colon 89.6% | HCC-2998 colon 113% | KM12 colon 91.1%

C#CCN=C[C@]12CC[C@@H](C(=C)C)[C@@H]1[C@H]1CC[C@@H]3[C@@]4(C)CCC(=O)C(C)(C)[C@@H]4CC[C@@]3(C)[C@]1(C)CC2
inactive: T-47D breast 37% | BT-549 breast 48.3% | MDA-MB-435 melanoma 72.4% | SW-620 colon 65.3% | MCF7 breast 42.5% | HCT-116 colon 26.8% | HCC-2998 colon 78.1% | KM12 colon 61%

CCN(CC)CCCCCNc1cc(OC(=O)c2ccccc2)cc2cccnc12
inactive: T-47D breast 76.6% | BT-549 breast 97.2% | MDA-MB-435 melanoma 53.6% | SW-620 colon 80.8% | MCF7 breast 134% | HCT-116 colon 44.5% | HCC-2998 colon 104% | KM12 colon 81.3%

Cc1cc(N(CCNc2ccnc3cc(Cl)ccc23)Cc2ccco2)nc(Cl)n1
active: T-47D breast -69.1% | BT-549 breast -78% | SW-620 colon -35.6% | MCF7 breast -29.7% | HCT-116 colon -96.8%
inactive: MDA-MB-435 melanoma 30.1% | HCC-2998 colon 62.2% | KM12 colon 26.5%
